Assay results published in ChEMBL document CHEMBL3988442, “University of Dundee, Small-Polar-MMV Screening Library” (2021).
For some assays here: Potency and affinity values are given separately.

What was measured:
Design in all cases: scale not given: direction of the effect not stated beside the values
[1] = target: Protein translocase subunit SecA (Escherichia coli (strain K12)) (UniProt P10408); test: Assay to Identify E. coli SecA ATPase Inhibitors; assay type: functional; conditions: 30 µM
Sequence of Protein translocase subunit SecA (Escherichia coli (strain K12)) (P10408 whole entry): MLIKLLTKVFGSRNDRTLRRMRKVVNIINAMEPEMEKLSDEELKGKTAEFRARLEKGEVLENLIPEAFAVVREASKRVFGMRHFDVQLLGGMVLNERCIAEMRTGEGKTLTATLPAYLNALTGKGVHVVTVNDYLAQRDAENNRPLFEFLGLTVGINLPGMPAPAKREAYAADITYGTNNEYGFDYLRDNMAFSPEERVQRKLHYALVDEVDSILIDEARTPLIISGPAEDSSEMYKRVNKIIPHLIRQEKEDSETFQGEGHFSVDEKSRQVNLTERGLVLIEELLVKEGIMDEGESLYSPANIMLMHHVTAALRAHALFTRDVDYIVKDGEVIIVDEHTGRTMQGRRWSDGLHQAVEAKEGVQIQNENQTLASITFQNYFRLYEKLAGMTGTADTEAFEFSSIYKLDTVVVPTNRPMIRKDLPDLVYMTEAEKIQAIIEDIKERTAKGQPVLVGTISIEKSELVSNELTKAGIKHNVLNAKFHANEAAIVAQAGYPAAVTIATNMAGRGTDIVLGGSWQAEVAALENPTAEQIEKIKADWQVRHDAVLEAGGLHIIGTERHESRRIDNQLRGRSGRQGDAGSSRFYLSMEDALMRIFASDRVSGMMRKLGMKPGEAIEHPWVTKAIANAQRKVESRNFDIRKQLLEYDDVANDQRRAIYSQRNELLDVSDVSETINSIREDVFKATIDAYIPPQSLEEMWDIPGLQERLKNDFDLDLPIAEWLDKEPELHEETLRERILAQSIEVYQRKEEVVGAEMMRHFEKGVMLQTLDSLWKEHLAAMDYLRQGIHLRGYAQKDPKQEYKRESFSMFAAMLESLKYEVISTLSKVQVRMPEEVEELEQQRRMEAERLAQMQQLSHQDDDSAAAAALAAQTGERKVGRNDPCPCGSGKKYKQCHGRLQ

[2] = target: T1, Ubiquitin-activating enzyme e1, putative (Leishmania donovani (strain BPK282A1)) (UniProt E9BSI1); test: Leishmania donovani Ubiquitin Activating Enzyme (LdE1); assay type: functional; conditions: 30 µM
T1 sequence (whole entry): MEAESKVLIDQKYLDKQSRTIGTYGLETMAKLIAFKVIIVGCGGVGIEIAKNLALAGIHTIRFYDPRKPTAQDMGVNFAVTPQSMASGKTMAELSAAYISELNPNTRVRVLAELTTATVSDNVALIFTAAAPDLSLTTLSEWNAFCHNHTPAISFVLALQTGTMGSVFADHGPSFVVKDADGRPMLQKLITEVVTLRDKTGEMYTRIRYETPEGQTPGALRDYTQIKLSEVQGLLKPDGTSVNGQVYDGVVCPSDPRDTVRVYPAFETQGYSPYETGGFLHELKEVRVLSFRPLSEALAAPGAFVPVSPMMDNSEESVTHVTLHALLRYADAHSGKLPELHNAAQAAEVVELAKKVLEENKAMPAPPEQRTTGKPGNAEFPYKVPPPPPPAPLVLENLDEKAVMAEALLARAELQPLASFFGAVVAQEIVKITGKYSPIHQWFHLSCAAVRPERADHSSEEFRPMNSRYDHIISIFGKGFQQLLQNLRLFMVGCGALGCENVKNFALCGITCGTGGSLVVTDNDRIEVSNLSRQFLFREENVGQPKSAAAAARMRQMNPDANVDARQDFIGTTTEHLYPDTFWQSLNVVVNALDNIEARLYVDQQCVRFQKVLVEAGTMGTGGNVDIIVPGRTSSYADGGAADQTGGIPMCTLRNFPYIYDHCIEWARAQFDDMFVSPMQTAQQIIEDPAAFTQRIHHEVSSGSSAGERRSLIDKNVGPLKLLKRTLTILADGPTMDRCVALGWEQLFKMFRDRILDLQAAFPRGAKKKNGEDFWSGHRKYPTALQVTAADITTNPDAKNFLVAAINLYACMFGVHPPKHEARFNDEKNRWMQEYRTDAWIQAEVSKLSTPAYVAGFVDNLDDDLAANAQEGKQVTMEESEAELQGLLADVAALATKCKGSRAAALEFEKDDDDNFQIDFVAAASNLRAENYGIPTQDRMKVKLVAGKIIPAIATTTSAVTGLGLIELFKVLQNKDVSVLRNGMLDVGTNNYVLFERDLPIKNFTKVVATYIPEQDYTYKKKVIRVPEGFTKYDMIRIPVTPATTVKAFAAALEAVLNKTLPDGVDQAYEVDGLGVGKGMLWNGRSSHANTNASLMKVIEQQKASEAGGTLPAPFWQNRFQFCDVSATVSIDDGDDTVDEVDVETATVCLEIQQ

[3] = target: AMP-activated protein kinase, AMPK (Homo sapiens) (UniProt P54646+O43741+P54619+Q9UGJ0+Q9Y478+Q13131+Q9UGI9); test: AMP-dependent Kinase enzyme assay. An in vitro enzyme assay that detects ADP turnover that is directly proportional to AMPK activity. This uses naive AMPK that is activated during the assay with MK-8722; assay type: functional; conditions: 30 µM
[4] = target: Sialic acid-binding Ig-like lectin 9 (Homo sapiens) (UniProt Q9Y336); test: Hs-Siglec9 ALPHAscreen SOP 20170721; conditions: 10 µM
Sequence of Sialic acid-binding Ig-like lectin 9 (Homo sapiens) (Q9Y336 whole entry): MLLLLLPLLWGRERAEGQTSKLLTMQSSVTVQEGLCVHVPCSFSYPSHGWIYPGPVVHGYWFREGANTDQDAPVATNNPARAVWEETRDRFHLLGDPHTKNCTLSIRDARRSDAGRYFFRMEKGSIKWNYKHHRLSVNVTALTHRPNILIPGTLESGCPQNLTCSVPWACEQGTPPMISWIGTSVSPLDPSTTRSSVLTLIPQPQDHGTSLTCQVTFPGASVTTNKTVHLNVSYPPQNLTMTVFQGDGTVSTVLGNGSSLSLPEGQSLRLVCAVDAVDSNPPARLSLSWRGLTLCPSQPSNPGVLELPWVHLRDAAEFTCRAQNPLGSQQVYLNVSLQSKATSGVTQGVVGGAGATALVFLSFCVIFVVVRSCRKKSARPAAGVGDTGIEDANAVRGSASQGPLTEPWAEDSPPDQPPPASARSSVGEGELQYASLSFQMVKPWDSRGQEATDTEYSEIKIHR

Trypanosoma cruzi = test: Trypanosoma cruzi phosphomannomutase and mannose-1-phosphate guanylyltransferase assay; assay type: functional; conditions: 10 µM
[5] = target: T2, Arginase-2, mitochondrial (Homo sapiens) (UniProt P78540); test: in vitro enzyme assay to detect the production of urea directly proportional to the activity of Arginase II; assay type: functional; conditions: 33.3 µM; further: in the data most compounds retested in dose-response had high values
T2 sequence (whole entry): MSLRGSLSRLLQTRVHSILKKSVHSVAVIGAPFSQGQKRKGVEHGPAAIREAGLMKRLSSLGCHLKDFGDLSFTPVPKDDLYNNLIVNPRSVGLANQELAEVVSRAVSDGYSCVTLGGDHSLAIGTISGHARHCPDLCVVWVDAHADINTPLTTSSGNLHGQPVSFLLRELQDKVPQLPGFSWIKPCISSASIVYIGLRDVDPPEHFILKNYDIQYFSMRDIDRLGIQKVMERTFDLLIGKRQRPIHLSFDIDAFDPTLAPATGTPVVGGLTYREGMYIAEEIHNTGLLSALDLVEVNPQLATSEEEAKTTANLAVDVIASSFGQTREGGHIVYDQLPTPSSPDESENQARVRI

[6] = target: T3, Proteasome subunit beta (Trypanosoma cruzi) (UniProt O96673); test: Trypanosoma cruzi proteasome chymotrypsin-like activity (TcProtChymo) assay.; further: in the data most compounds retested in dose-response had high values; assay type: functional; conditions: 9.37 µM
T3 sequence (whole entry): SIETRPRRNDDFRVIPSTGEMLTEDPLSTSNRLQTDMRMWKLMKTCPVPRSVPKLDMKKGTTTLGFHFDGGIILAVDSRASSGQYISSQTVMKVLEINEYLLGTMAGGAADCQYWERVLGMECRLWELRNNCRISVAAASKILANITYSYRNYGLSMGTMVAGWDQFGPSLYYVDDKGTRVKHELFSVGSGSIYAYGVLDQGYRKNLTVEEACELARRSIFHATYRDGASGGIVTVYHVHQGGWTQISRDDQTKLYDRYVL

Homo sapiens = species: Homo sapiens; test: To identify inhibition of the IFN signalling (Jak-Stat) pathway via expression of an eGFP reporter gene under the control of an IFN-stimulated response element (ISRE) containing MxA promoter.; assay type: functional; conditions: 30 µM
[7] = target: T4, Tyrosyl-tRNA synthetase, putative (Trypanosoma cruzi (strain CL Brener)) (UniProt Q4DSP6); test: Trypanosoma cruzi tyrosyl tRNA synthetase (TcYRS) _High Tyrosine SOP; assay type: functional; conditions: 30 µM; further: in the data most compounds retested in dose-response had high values
T4 sequence (whole entry): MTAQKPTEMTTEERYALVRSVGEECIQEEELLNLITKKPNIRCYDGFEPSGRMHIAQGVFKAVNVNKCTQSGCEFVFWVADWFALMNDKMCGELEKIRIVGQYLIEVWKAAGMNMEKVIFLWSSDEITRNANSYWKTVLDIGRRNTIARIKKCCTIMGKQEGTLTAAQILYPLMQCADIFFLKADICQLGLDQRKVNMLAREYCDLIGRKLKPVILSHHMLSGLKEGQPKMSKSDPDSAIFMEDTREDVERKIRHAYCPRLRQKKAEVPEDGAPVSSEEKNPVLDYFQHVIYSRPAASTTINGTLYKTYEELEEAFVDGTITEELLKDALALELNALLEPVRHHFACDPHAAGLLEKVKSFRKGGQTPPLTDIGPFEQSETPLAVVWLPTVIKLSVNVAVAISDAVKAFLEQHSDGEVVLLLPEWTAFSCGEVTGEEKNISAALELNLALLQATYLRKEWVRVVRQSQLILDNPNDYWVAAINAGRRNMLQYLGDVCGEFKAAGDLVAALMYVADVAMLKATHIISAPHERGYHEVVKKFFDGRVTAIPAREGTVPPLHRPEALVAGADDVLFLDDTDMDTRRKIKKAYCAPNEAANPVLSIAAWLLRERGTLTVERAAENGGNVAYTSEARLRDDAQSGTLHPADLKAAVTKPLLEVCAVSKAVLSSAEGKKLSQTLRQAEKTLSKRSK

[8] = target: T4, Tyrosyl-tRNA synthetase, putative (Trypanosoma cruzi (strain CL Brener)); test: Trypanosoma cruzi tyrosyl tRNA synthetase (TcYRS) SOP; assay type: functional; conditions: 30 µM
[9] = target: Chromo domain-containing protein 1 (Saccharomyces cerevisiae (strain ATCC 204508 / S288c) (Baker's yeast)) (UniProt P32657); test: ScCHD-1 Enzyme Inhibition Assay; assay type: functional; conditions: 30 µM; further: in the data most compounds retested in dose-response had high values
Sequence of Chromo domain-containing protein 1 (Saccharomyces cerevisiae (strain ATCC 204508 / S288c) (Baker's yeast)) (P32657 whole entry, the tested form may be a part): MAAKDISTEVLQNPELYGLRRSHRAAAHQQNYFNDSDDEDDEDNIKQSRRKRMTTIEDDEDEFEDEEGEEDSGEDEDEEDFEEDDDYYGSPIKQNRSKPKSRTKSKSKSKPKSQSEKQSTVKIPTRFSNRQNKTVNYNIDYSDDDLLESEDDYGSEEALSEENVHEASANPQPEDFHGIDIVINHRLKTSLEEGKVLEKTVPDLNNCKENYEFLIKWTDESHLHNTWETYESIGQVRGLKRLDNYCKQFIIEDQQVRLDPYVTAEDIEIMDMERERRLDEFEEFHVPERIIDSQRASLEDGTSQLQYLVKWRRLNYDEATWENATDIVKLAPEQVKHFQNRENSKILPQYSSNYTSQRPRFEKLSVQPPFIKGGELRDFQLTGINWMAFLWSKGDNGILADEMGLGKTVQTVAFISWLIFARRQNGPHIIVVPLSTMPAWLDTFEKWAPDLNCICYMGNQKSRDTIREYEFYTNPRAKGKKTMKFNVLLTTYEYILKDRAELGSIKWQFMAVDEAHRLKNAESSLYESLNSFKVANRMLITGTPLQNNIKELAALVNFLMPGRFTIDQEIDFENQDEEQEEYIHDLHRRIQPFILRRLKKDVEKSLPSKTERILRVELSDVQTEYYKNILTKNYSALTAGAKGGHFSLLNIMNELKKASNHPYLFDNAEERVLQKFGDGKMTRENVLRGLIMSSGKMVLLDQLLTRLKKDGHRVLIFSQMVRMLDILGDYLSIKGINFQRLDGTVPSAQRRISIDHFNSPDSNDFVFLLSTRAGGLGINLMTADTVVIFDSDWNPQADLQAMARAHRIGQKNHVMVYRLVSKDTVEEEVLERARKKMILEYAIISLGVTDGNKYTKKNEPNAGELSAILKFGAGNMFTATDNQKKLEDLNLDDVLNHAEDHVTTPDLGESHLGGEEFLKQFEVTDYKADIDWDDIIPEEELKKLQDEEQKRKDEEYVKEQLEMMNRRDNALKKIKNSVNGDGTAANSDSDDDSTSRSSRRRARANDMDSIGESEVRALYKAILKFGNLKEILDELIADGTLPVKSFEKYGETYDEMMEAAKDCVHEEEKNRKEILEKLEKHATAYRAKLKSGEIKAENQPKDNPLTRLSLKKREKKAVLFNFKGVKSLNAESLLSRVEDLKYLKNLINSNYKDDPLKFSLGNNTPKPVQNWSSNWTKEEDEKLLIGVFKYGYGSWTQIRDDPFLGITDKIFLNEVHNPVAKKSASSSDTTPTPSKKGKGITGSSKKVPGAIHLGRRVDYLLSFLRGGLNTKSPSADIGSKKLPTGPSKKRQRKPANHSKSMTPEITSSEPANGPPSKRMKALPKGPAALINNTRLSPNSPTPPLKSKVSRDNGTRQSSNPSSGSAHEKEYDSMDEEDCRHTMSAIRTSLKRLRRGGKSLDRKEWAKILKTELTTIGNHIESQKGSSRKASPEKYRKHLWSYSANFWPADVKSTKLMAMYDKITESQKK

| Compound | Percent Effect [1] [%] | Percent Effect [2] [%] | Percent Effect [3] [%] | Percent Effect [4] [%] | Percent Effect (Trypanosoma cruzi) [%] | Percent Effect [5] [%] | Percent Effect [6] [%] | Percent Effect (Homo sapiens) [%] | Percent Effect [7] [%] | Percent Effect [8] [%] | Percent Effect [9] [%] |
| --- | --- | --- | --- | --- | --- | --- | --- | --- | --- | --- | --- |
| C=C(C)C(=O)N1CCC(C(=O)c2cc(C)cnc2N)CC1 | -7.55 | 5.33 | 0.0671 | 1.76 | 7.09 | -1.63 | 5.55 | 11.8 | 7.45 | 14.1 | -3.43 |
| CN(CCO)Cc1nnc(C2CCN(C3CCCCC3)CC2)n1C | -3.52 | 8 | 0.423 | -0.412 | -3.41 | 2.08 | 18.1 | 10.8 | 2.73 | 11.1 | -6.36 |
| Cc1ccc(NC2CCN(C(=O)CC3CCCO3)CC2)nn1 (centres undefined) | -3.13 | -5.41 | -10.4 | 8.84 | -2.17 | 2 | 1.8 | 5.87 | 1.48 | -8.64 | 0.857 |
| Cc1cc(N2CCC(N(C)C(=O)Nc3ccccc3)CC2)nc(C)n1 | -4.81 | 8.22 | 12.3 | -3.15 | -1.18 | 6.36 | 12.8 | 6.79 | 4.3 | 10 | -2.89 |
| CN(C(=O)Cn1nc(-c2ccc(F)cc2)ccc1=O)C1CCS(=O)(=O)C1 (centres undefined) | -7.39 | 10.5 | 7.4 | 10.6 | 1.85 | -16.6 | 6.81 | -4.86 | 3.19 | 7.79 | -3.65 |
| COc1cccc(CC2CN(C3CCN(C(C)=O)CC3)CCO2)c1 (centres undefined) | -1.38 | -7.79 | 2.17 | 2.19 | -1.87 | -2.76 | -0.499 | -4.71 | 2.15 | 3.7 | 1.6 |
| CC(=O)N(Cc1ncc(C)o1)C1CCN(CCNC2CCCCC2)C1 (centres undefined) | -1.61 | 2.7 | 2.29 | -9.81 | -9.68 | 0.744 | 13 | 18.4 | -2.15 | -3.7 | -7.63 |
| COc1ccc(OCc2cc(C(=O)N3CCN[C@H](C)C3)n[nH]2)c(Cl)c1 | -0.706 | 5.41 | 0.0243 | -0.0327 | -4.63 | 2.86 | 14.5 | 5.15 | 2.65 | 9.76 | -3.55 |
| CC(O)CN1CCN(Cc2nnc(C3CC3)o2)CC1 (centres undefined) | -2.68 | 22.8 | -5.24 | -11.8 | 6.7 | 4.56 | 15 | -18.4 | 6.4 | 21.5 | -4.52 |
| Cn1cc(C(=O)N2C[C@@H]3COC[C@]3(COCc3cccnc3)C2)cn1 | 0.921 | 13 | 7.58 | 1.08 | -4.83 | 11 | 17.4 | 3.89 | 0 | 8.97 | -5.24 |
| CC(=O)N1CC(=O)N(c2cnn(C)c2)CC12CCN(Cc1ccoc1)C2 (centres undefined) | -1.18 | 5.41 | 1.2 | -0.95 | 1.95 | 1.25 | -1.61 | 5.16 | 2.97 | 11 | -1.77 |
| O=C(CN1CCc2ccccc21)Nc1ccc(OC(F)F)cc1 | -2 | 1.39 | 0.216 | 8.48 | -2.23 | 0.883 | 21.1 | 8.31 | 0 | -7.69 | 88.5 |
| Cc1nccc(C2CN(Cc3cc[nH]n3)CCO2)n1 (centres undefined) | -1.51 | 1.35 | 9.42 | 3.04 | -1.98 | -1.16 | 4.84 | -10.9 | 0 | 3.9 | -12.4 |
| Cc1cccc(C(=O)NCc2ccnc(N(C)C)c2)n1 | 1.73 | -5.2 | 2.32 | 6.58 | -3.04 | 2.32 | 3.15 | 15.9 | 0 | -37.6 | 8 |
| COCCN1CCC2(CC1)CN(C(=O)N(C)C)c1ccc(C)cc12 | -5.7 | 5.41 | -1.76 | -3.94 | -3.62 | 2.23 | 6.83 | 12.1 | 0 | 5.13 | 0.0767 |
| O=C(Cc1ccc2c(c1)CCO2)N1CCN(c2cnccn2)CC1 | -4.64 | -7.89 | 2.2 | -0.444 | 9.59 | -1.53 | 0.167 | 5.16 | 3.43 | 7.32 | -12.2 |
| COc1ccccc1[C@@H]1CN(Cc2cc(C(C)(C)C)[nH]n2)C[C@H]1C(=O)O | -3.72 | 18.1 | -4.78 | 2.73 | 4.18 | 5.3 | 20.2 | 0.766 | 5.26 | 10.3 | -3.34 |
| O=C1CCCN1CC1CN(C(=O)CC2CCCC2)Cc2nccn2C1 (centres undefined) | -4.26 | 7.79 | 4.17 | 6.88 | -1.08 | 0.645 | 11.7 | -6.04 | 4.23 | 11.5 | -9.36 |
| O=S(=O)(c1ccccc1)N1CCC2(CCCN2CC2CCCC2)C1 (centres undefined) | -2.93 | -21.6 | -3 | 2.91 | -0.489 | 4.78 | 13.3 | -13.9 | 6.49 | 5.13 | 11 |
